Experimental findings from PubChem BioAssay are described below.

The experiment deals with Epidermal growth factor receptor (Homo sapiens) (UniProt P00533). Description: EGFR binders on small-molecule microarrays, primary screen, biochemical, small-molecule microarray, 635 nm fluorescence (AID 1104).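 Further: score merges 667 nm emission intensity with spot signal to noise over triplicate slides.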 As to conditions: EGFR binding, higher = more signal.
Sequence of Epidermal growth factor receptor (Homo sapiens) (P00533 whole entry, looked up): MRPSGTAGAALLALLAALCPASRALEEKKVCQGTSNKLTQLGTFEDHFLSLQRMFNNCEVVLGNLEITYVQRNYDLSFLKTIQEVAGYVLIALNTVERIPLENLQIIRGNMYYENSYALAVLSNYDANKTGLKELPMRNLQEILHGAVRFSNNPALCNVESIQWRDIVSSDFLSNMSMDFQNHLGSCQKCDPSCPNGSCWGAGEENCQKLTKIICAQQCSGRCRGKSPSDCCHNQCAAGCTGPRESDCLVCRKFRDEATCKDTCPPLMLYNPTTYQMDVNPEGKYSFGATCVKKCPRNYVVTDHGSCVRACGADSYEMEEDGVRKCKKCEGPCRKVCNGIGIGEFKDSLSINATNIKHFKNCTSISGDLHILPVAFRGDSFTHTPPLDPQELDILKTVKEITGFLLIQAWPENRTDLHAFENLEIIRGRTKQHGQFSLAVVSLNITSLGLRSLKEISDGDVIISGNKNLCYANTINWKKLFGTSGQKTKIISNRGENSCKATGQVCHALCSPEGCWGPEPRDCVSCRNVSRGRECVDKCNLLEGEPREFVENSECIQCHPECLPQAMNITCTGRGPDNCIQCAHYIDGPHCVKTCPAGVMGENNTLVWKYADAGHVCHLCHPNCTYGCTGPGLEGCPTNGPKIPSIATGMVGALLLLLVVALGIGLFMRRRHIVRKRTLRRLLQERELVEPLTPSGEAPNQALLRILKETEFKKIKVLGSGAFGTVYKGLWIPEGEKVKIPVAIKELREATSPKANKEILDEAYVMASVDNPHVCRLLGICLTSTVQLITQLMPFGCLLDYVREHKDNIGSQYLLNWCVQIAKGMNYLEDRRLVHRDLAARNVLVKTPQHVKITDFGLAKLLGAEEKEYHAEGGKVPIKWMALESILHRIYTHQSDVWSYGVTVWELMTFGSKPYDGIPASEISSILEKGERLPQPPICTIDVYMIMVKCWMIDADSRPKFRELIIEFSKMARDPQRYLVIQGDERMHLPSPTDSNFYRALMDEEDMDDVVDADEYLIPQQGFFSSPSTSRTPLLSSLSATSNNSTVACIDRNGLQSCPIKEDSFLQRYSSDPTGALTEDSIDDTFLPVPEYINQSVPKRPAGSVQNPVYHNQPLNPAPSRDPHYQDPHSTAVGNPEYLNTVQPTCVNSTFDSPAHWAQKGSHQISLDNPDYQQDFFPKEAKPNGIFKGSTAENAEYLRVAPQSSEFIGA
Compound `COc1ccc(C(O)C2C=CC3C(=O)N(c4ccccc4)C(=O)C3N2Nc2ccc(C#N)cc2)c2ccccc12` (stereo not given) yielded a composite z-score of -0.0239. `COCCOC(=O)N1C(=O)[C@@]2(c3ccccc31)[C@H](C(=O)N1CCN(c3ncccn3)CC1)[C@H]1C(=O)O[C@H](c3ccccc3)[C@H](c3ccccc3)N1[C@@H]2c1ccc(OCCO)cc1` yielded a composite z-score of 1.

Regarding `CC=CC(O)C1C=CC2C(=O)N(c3ccccc3)C(=O)C2N1Nc1ccccc1` (stereo not given), the composite z-score came out at 0.247. On to `Cc1ccc(S[C@]2(C(=O)NCC(F)(F)F)CC(=O)N(Cc3ccccc3)[C@@H]2c2ccc(CO)cc2)cc1`, for which the composite z-score is -0.938. As for `[N-]=[N+]=Nc1ccccc1C[C@@]1(C(=O)O)N=C(c2ccc(OCCCO)cc2)O[C@@H]1c1ccccc1`, the composite z-score was -0.423. As for `COCCCNC(=O)[C@]1(Cc2ccccc2CN=[N+]=[N-])N=C(c2ccc(OCCCO)cc2)O[C@@H]1c1ccccc1`, the figure is -0.251; as for `CC(C)OC(=O)CC(=O)CC(O)c1cccc(C#N)c1` (stereo not given), 0.23; as for `CCCC=C(CCC)[C@@H](NP(=O)(c1ccccc1)c1ccccc1)c1ccc(C(F)(F)F)cc1`, -0.0267.

The compound `CCCN1C(=O)[C@]2(Cc3ccccc3)N=C(c3ccc(OCCCO)cc3)O[C@@H]2c2ccccc21` showed a composite z-score of 0.642. Consider `C[C@]12C(=O)N(CCCCCCO)[C@@H]3C(=O)N(c4ccc(Cl)cc4)CC=CC31O[C@@H]1/C=C\CCCOC(=O)C12` (stereo not given in full), for which the composite z-score was -0.506. `COCCOC(=O)N1C(=O)[C@@]2(c3ccccc31)[C@H](c1ccc(OCCO)cc1)N1[C@H](c3ccccc3)[C@H](c3ccccc3)OC(=O)[C@H]1[C@@H]2C(=O)Nc1nc2ccccc2s1`: the composite z-score turned out to be 0.545. Compound `C=CCN1Cc2ccccc2C[C@@]2(N=C(c3ccc(OCCCO)cc3)O[C@H]2c2ccccc2)C1=O` had a composite z-score of 0.147.

Turning to `CN(C)CCCCNC(=O)[C@H]1C[C@H]2C(=O)N3CCC[C@H]3C(=O)N2[C@H]1c1ccc(O)cc1`, the composite z-score is -0.364. In the case of `COC1(C)CN(Cc2ccccc2Br)[C@H](/C=C/c2ccccc2)[C@H](Cc2ccccc2)O1` (stereo not given in full), the composite z-score was -0.383.

Take `COc1cc(OC)c(C(O)C2C=CC3C(=O)N(c4ccccc4)C(=O)C3N2Nc2ccc(C#N)cc2)cc1Br` (stereo not given): the composite z-score turned out to be 0.763.

The compound `O=C(O)[C@]1(Cc2ccccc2)N=C(c2ccc(OCCCO)cc2)O[C@@H]1c1ccccc1` had a composite z-score of -0.856. `O=C1c2ccccc2[C@@]2(Cc3ccccc3N(C3CC3)C2=O)[C@H](c2ccc(CO)cc2)N1C1CCCCC1` displayed a composite z-score of -0.412. In turn, `COCCOC(=O)N1C(=O)[C@@]2(c3cc(C#CCC(C(=O)OC)C(=O)OC)ccc31)[C@H](c1ccc(OCCO)cc1)N1[C@H](c3ccccc3)[C@H](c3ccccc3)OC(=O)[C@H]1[C@@H]2C(=O)N1CCN(c2ncccn2)CC1` gave a composite z-score of 0.517. `O=C1O[C@@H](c2ccccc2)[C@@H](c2ccccc2)N2[C@@H](c3ccccc3OCCO)[C@]3(C(=O)Nc4ccc(C#CCCO)cc43)[C@@H](C(=O)N3CCN(c4ncccn4)CC3)[C@H]12` gave a composite z-score of -0.022. With `COc1cc(CO)cc(I)c1O[C@H]1C=C(C(=O)NCCO)C[C@@H](N(CC2CCCCC2)C(=O)c2ccc(C(F)(F)F)cc2)[C@@H]1O`, the composite z-score came to 0.515. Turning to `Cc1c(NC(=O)/C(C#N)=C/C=C/c2ccccc2[N+](=O)[O-])c(=O)n(-c2ccccc2)n1C`, the composite z-score was found to be 0.187. For `CCC[C@@H]1C[C@@]1(CCC)[C@@H](NP(=O)(c1ccccc1)c1ccccc1)c1ccc(Cl)cc1`, the composite z-score is -0.537. `C=CCN1C(=O)[C@]2(CC=C)N=C(c3ccc(OCCCO)cc3)O[C@@H]2c2ccccc21`: the composite z-score amounted to 0.925.

In turn, `O=C1c2ccccc2[C@](Cc2ccccc2I)(C(=O)NCCN2CCOCC2)[C@H](c2ccc(CO)cc2)N1Cc1ccccc1` had a composite z-score of 0.167. The compound `COC(=O)[C@@]1(Cc2ccc(F)cc2)[C@H]2c3cc(C(=O)N4CCCC4)n(CCc4c[nH]c5ccc(OC)cc45)c3C[C@H]2CN1C(=O)c1ccccc1` yielded a composite z-score of 0.763.

For `O=C1c2ccccc2[C@](Cc2ccccc2I)(C(=O)NCc2ccccc2)[C@H](c2ccc(CO)cc2)N1C1CCCCC1`, the composite z-score stood at 0.228. `COCC(=C=CC[C@H](O)c1cccc(OCCO)c1)C[C@H](O)c1ccccn1` displayed a composite z-score of -0.366. With `CN1C2C=C(CCCO)C(C3C(=O)N(C(N)=O)C(=O)C32)C1c1cccs1` (stereo not given), the composite z-score is -0.259. For `CN(C)CCCNC(=O)[C@@H]1c2ccccc2C(=O)N(Cc2ccc(OC(F)(F)F)cc2)[C@H]1c1ccc(CO)cc1`, the composite z-score is -0.617.

For `CC(C)(C)OC(=O)CC[C@]1(C(=O)NCCN2CCOCC2)N=C(c2ccc(OCCCO)cc2)O[C@H]1c1ccccc1`, the composite z-score was -0.174.
